The text below walks through data of PubChem BioAssay (NCI).

The structures appear in SMILES notation. The panel holds about 79,000 compounds, 15% with a hit somewhere; the sample as a whole holds those more often. A number with no mark means an inactive call. Activity calls are given as the source filed them. Rule as the data show it: active = growth inhibition above about 70%; inactive = the rest.

The nature of assay [1]: NCI Yeast Anticancer Drug Screen. Data for the rad50 strain (AID 155).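 Also: 0% = growth of vehicle-only cultures of the same strain.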 The following applies: S. cerevisiae rad50 strain growth inhibition; at 50.0 µM; stronger effect = higher value. An outline of the steps: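 Yeast carrying a defined DNA repair defect were exposed to test compounds, and growth was compared with vehicle-treated controls to give percent inhibition.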
Assay [2] in a line: NCI Yeast Anticancer Drug Screen. Data for the mec2-1 strain (AID 157). The conditions noted are these: S. cerevisiae mec2-1 strain, at 50.0 µM, stronger effect = higher value. The method in brief:
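mec2-1 yeast strain, carrying an alteration in DNA damage repair or cell cycle control, was exposed to compounds; growth inhibition was measured relative to vehicle-treated controls.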

Assay [3] can be described thus: NCI Yeast Anticancer Drug Screen. Data for the sgs1 mgt1 strain (AID 161).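 Also: 0% = growth of cultures given vehicle only.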 The conditions noted are these: S. cerevisiae sgs1 mgt1 strain, at 50.0 µM, stronger effect = higher value. The method in brief:
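Growth of a repair-deficient yeast mutant was monitored after compound treatment and expressed as inhibition relative to vehicle-treated cultures.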

Assay [4] can be described thus: NCI Yeast Anticancer Drug Screen. Data for the cln2 rad14 strain (AID 165).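 Also: 0% = growth equal to vehicle treated cultures.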 The following applies: S. cerevisiae cln2 rad14 strain, at 50.0 µM, stronger effect = higher value. An outline of the steps: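 Yeast carrying cln2 and rad14 alterations (cell cycle control and DNA damage repair) were exposed to compounds. Growth inhibition was measured against vehicle-treated controls.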

Assay [5] can be described thus: NCI Yeast Anticancer Drug Screen. Data for the bub3 strain (AID 167). The conditions noted are these: S. cerevisiae bub3 mutant strain, at 50.0 µM, stronger effect = higher value. An outline of the steps:
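Compounds were applied to a genetically altered yeast strain carrying a cell-cycle control defect. Growth inhibition was scored against vehicle-treated controls.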

Assay [6] in a line: NCI Yeast Anticancer Drug Screen. Data for the mlh1 rad18 strain (AID 175). The following applies: S. cerevisiae mlh1 rad18 strain growth inhibition; at 50.0 µM; stronger effect = higher value. The method in brief:
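Growth inhibition of the yeast strain was measured after compound exposure and expressed relative to vehicle-treated controls. The strain carries defined defects in DNA damage repair.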

For the compound `COc1ccc2c3c1OC1C(OC)(OC)CC4(C=C2)CN(C)CCC314` (stereo unspecified), the growth inhibition is -31% in assay [1]; -22.4% in assay [2]; -20.4% in assay [3]; -11.4% in assay [4]; -23.9% in assay [5]; -11.8% in assay [6].
For `CN(C)C(=O)N(CCCl)N=O`, the growth inhibition was 5.1% in assay [1]; -4.2% in assay [2]; 1.45% in assay [3]; 2.55% in assay [4]; 13.1% in assay [5]; 20.8% in assay [6].
Consider `COc1ccc2[nH]c3c(c2c1)CCNC3C` (stereo unspecified), for which the growth inhibition was 2.3% in assay [1]; -12.6% in assay [2]; 2.6% in assay [3]; -52.1% in assay [4]; 5.4% in assay [5]; -17.3% in assay [6].
As to `BrCCCBr`, the growth inhibition was 15.1% in assay [1]; 5.8% in assay [2]; 14.4% in assay [3]; 10.7% in assay [4]; 12.4% in assay [5]; 21.3% in assay [6].
With `C/C=C1/CN2CCC1CC2C(O)c1ccnc2ccc(OCCO)cc12` (stereo unspecified), the growth inhibition in assay [1] is -8.4%; in assay [2], -13.2%; in assay [3], -2.35%; in assay [4] it was -9.35%; in assay [5] it was -24.6%; in assay [6], 24.9%.
`CCOC(=O)CNCCC1(CC)C(=O)NC(=O)NC1=O`: the growth inhibition in assay [1] is -0.55%; in assay [2], -8.2%; in assay [3], 2.15%; in assay [4] it was -37.2%; in assay [5], -0.6%; in assay [6], -12.8%.
`O=[N+]([O-])c1ccc(SN2C3CCCCC32)c([N+](=O)[O-])c1` (stereo unspecified): the growth inhibition in assay [1] was 3.85%; in assay [2], 11.7%; in assay [3], 6.1%; in assay [4], 7.85%; in assay [5], 11.8%; in assay [6], 22.7%.
For `c1ccc(CCN2CCCCC2)nc1`, the growth inhibition in assay [1] is 2.55%; in assay [2], -1.8%; in assay [3] it was -0.15%; in assay [4], -1.1%; in assay [5] it was 13.3%; in assay [6], -0.85%.
As to `C=CC1CN2CCC1CC2C(O)c1ccnc2ccccc12` (stereo unspecified), the growth inhibition in assay [1] is 11.9%; in assay [2], -3.7%; in assay [3], 5.95%; in assay [4], 10.9%; in assay [5] it was 20.1%; in assay [6], 4.1%.
In the case of `O=c1cc([N+](=O)[O-])n(O)cc1[N+](=O)[O-]`, the growth inhibition in assay [1] was 31.1%; in assay [2] it was 12.6%; in assay [3] it was 32.5%; in assay [4] it was 21.2%; in assay [5], -4.1%; in assay [6] it was 44.5%.
In the case of `O=C(Nc1cccc(Cl)c1Cl)C(Cl)(Cl)Cl`, the growth inhibition in assay [1] is 11.8%; in assay [2] it was 20.9%; in assay [3], 19.4%; in assay [4], 6.35%; in assay [5], 31.2%; in assay [6], 28.8%.
As for `OC(CN1CC1)C(O)CN1CC1` (stereo unspecified), the growth inhibition was -16.4% in assay [1]; -26.2% in assay [2]; -34% in assay [3]; 8.15% in assay [4]; -44.8% in assay [5]; -14.2% in assay [6].
For `CCOC(OCC)c1ccccc1.[C-]#[O+].[C-]#[O+].[C-]#[O+].[Cr]`, the growth inhibition in assay [1] is 25.1%; in assay [2], 21.4%; in assay [3], 33%; in assay [4] it was 13.9%; in assay [5], 32.7%; in assay [6] it was 8.8%.
In the case of `C[As](C)(=S)[As](C)(C)=S`, the growth inhibition is 77.3% (active) in assay [1]; 50.1% in assay [2]; 65.2% in assay [3]; 27.6% in assay [4]; 66.7% in assay [5]; 69.9% in assay [6].
Regarding `CC1CN1C(=O)NCCCCCCNC(=O)N1CC1C` (stereo unspecified), the growth inhibition in assay [1] is -17.7%; in assay [2], -0.2%; in assay [3], -2.95%; in assay [4], -38.7%; in assay [5], -5.55%; in assay [6], -28.6%.
For the compound `COc1cc(CC(N)c2ccccc2)ccc1O` (stereo unspecified), the growth inhibition was -7.65% in assay [1]; 2.45% in assay [2]; 11.8% in assay [3]; -20.8% in assay [4]; 2.1% in assay [5]; -18.8% in assay [6].
As for `CC1NC1(c1ccccc1)n1ccnc1` (stereo unspecified), the growth inhibition is 13.4% in assay [1]; -18.1% in assay [2]; 5.8% in assay [3]; -14.5% in assay [4]; 11.4% in assay [5]; 3.4% in assay [6].
For the compound `O=C1NC(=O)C2(c3ccccc3)CCN1C2=O` (stereo unspecified), the growth inhibition in assay [1] was 1.35%; in assay [2], 4.6%; in assay [3], 1.8%; in assay [4], -7%; in assay [5], -12.2%; in assay [6] it was 10%.
Consider `CCOc1ccc2ccccc2c1OP(=O)(OCC)OCC`, for which the growth inhibition in assay [1] was 23.9%; in assay [2], 22%; in assay [3], 38.9%; in assay [4] it was 29.6%; in assay [5] it was 40.4%; in assay [6], 25.6%.
Consider `CC1OC(n2cc(C(N)=O)c3c(N)ncnc32)C(O)C1O` (stereo unspecified), for which the growth inhibition in assay [1] is 19.4%; in assay [2], 20.9%; in assay [3] it was 3.75%; in assay [4] it was 16.9%; in assay [5], 14.2%; in assay [6], 20.1%.
As for `O=[N+]([O-])c1cc2n[nH]nc2c2nonc12`, the growth inhibition in assay [1] is 1.45%; in assay [2], 11.3%; in assay [3], 11.4%; in assay [4], -2.05%; in assay [5] it was 27.1%; in assay [6], 5.7%.
